Pf growth 96h: Primary qHTS for delayed death inhibitors of the malarial parasite plastid, 96 hour incubation; actives 6.9% (n = 320,000); Potency, µM (highest dose often 28.7 µM), hits mostly inhibitors; P. falciparum luciferase reporter growth, 96 h
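Compounds incubated with erythrocytes infected by luciferase-expressing P. falciparum (2% hematocrit, 0.05% parasitemia final) for 96 hours, 37 C in 5% CO2. Growth inhibition scored as decreased luciferase luminescence.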
Shiga toxin inh: A qHTS for Small Molecule Inhibitors of Shiga Toxin | Vero cells, Shiga toxin protein synthesis inhibition reporter | inhibition, % at 38.7 µM | actives 9.2% (n = 290,000) | AID 2315, 2010; in the data active = inhibition mostly above about 28%, no sharp cut-off; inactive = mostly below about 43%
Cycloheximide cs: Cycloheximide Counterscreen for Small Molecule Inhibitors of Shiga Toxin | actives 12% (n = 300,000) | AID 2314, 2010 | max response, % | cell reporter, cycloheximide protein synthesis inhibition counterscreen; in the data active = max response mostly above about 13%, no sharp cut-off; inactive = mostly below about 14%; note: read at 38.3 µM for the half of the compounds with a filed dose
Pf growth 48h: Primary qHTS for delayed death inhibitors of the malarial parasite plastid, 48 hour incubation. actives 5.9% (n = 310,000). AID 504832, 2011. Potency, µM (highest dose often 28.7 µM), usual class: inhibitors. P. falciparum luciferase growth in erythrocytes, 48 h
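Luciferase-expressing parasites in RBCs, 2% Hct / 0.1% parasitemia final; RPMI 1640 + 0.5% Albumax; 37 C, 5% CO2, one generation; luminescence read-out, lower signal = inhibition.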
NS1 inh: qHTS Assay for Inhibitors of Influenza NS1 Protein Function; Potency, µM (highest dose often 46.1 µM); actives 0.4% (n = 270,000); AID 2326, 2010; calls by dose curve; note: actives are rising curves; nearly all actives have a fitted effect of over 50% in size
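Read-out: OD600 growth recovery of NS1-expressing budding yeast. Cells grown overnight at 30C in -URA glucose medium, washed, resuspended and diluted 1:100 in 2% galactose assay medium, pH 6.0. Same strain lacking NS1 served as positive control.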
Each line names hits and unclear results; the compound was inactive in the other large screens. Rows were chosen to be rich in hits. Some 21% of all compounds tested hit in one or more screens of this group. Unless noted, calls come from the whole dose curve; as a rule, active = well fitted inhibition curve with a large enough effect; inconclusive = small, poorly fitted or top-dose-only effect, or another doubt; inactive = no such curve, though single readings can be large or run the other way.

COC(=O)c1ccc(NC(=O)CSc2ccc(-c3ccccn3)nn2)cc1	none
CCCc1cc(=O)[nH]c(SCC(=O)N2CCc3ccccc3C2)n1	Pf growth 48h inconclusive (no result: Shiga toxin inh, Cycloheximide cs, NS1 inh)
CC1CCN(Cc2c(C(=O)N/N=C/c3ccc(C(C)C)cc3)nnn2-c2nonc2N)CC1	Pf growth 96h 1.7µM, Pf growth 48h inconclusive
COc1ccc(-n2c(Cc3cc(=O)[nH]c(=O)[nH]3)nnc2SCC(=O)NC2CCCC2)cc1	none (no result: Pf growth 48h)
COc1ccc(-c2noc(CCC(=O)NC3CCCCCC3)n2)cc1	Pf growth 96h inconclusive
Cc1ccc(C(=O)NCc2ccccn2)c(Cl)c1	Shiga toxin inh 63, Cycloheximide cs 31
CS(=O)(=O)N(CC(=O)Nc1ccc2c(c1)OCO2)Cc1ccccc1	Cycloheximide cs 13
Fc1ccc(NC(=S)Nc2ccccc2Cl)cc1	none
N#Cc1ccccc1CSc1nc2ccc(NC(=O)c3ccccc3C(=O)O)cc2s1	Shiga toxin inh 79.4, Cycloheximide cs 27.3
Cc1cc(C)c2nc(NCc3ccccc3O)sc2c1	Shiga toxin inh 114, Cycloheximide cs 22
Cc1cc(Br)c(NC(=O)CCl)c(Br)c1	Pf growth 96h inconclusive, NS1 inh inconclusive
Cc1ccc([N+](=O)[O-])c(OCCN2CCC(Cc3ccccc3)CC2)c1	none
O=C(c1ccco1)N1CCCC(c2nc3c(nnn3Cc3ccc(F)cc3)c(=O)[nH]2)C1 (configuration not stated)	none
CCN(CC(=O)Nc1ccc2c(c1)OCCO2)S(=O)(=O)c1ccccc1	Shiga toxin inh 37, Cycloheximide cs 24
Cc1ccc(C(O)P(=O)(OCCC(C)C)c2ccc(N(C)C)cc2)cc1 (configuration not stated)	Pf growth 96h inconclusive, Pf growth 48h 11.7µM
CCN(CC(=O)Nc1ccc2c(c1)OCCO2)C(=O)/C=C/c1ccc(OC)cc1OC	Shiga toxin inh 60, Cycloheximide cs 28
CCOCCc1nnc(NC(=O)c2cccc(F)c2)s1	Shiga toxin inh 41, Cycloheximide cs 20 (no result: Pf growth 96h)
CCOP(=O)(OCC)C(Nc1cccc(C(F)(F)F)c1)c1ccc(C)cc1 (configuration not stated)	Pf growth 96h inconclusive, Pf growth 48h 10µM
COC(=O)c1ccc(OCC(O)CN2C(=O)c3ccccc3S2(=O)=O)cc1 (configuration not stated)	Pf growth 96h inconclusive
CCC(NC(=O)Cc1c(C)c2c(cc(C)c3c(C)c(C)oc32)oc1=O)C(=O)O (configuration not stated)	none
CCOc1ccc(OCc2cccc(C(=O)N3CCCC3)c2)cc1	Shiga toxin inh 138.7, Cycloheximide cs 87.4 (no result: Pf growth 96h)
CN1CCCN(Cc2nc(-c3ccc(Cl)cc3)no2)CC1	Pf growth 96h inconclusive, Cycloheximide cs 29.1
Cc1ccc(OCC(=O)NCc2ccccc2)c([N+](=O)[O-])n1	none
O=C(CCCC(=O)OCC(=O)c1ccc(Cl)cc1)NC1CCCCC1	Pf growth 96h 11.7µM
COc1ccc(CC(=O)c2ccc(O)cc2O)cc1	Shiga toxin inh 59, Cycloheximide cs 49
O=C(CNS(=O)(=O)c1ccc(Br)s1)NCc1ccccc1	none
O=C(Nc1cccc(-c2csc(Nc3ccc(Cl)cc3)n2)c1)c1cccc(C(F)(F)F)c1	Pf growth 96h inconclusive, Shiga toxin inh 42.2, Cycloheximide cs 12.3, Pf growth 48h inconclusive
CCn1c(SCC(=O)Nc2ccccc2-c2ccccc2)nnc1-c1ccoc1C	Pf growth 96h 11.7µM, Pf growth 48h inconclusive
COc1ccc(NC(=O)CCN2C(=O)c3ccccc3S2(=O)=O)cc1	none
Cc1cccc(CCNC(=O)C2CCN(S(=O)(=O)c3cccc4cccnc34)CC2)c1	none
COc1ccc(-c2cc(C)no2)cc1S(=O)(=O)N1CCOc2ccc(Cl)cc21	Pf growth 96h 10µM, Pf growth 48h inconclusive
CCOC(=O)Nc1ccc2c(c1)Sc1ccccc1N2C(=O)CCN1CCOCC1	none
COc1ccccc1CNC(=O)OCc1nccnc1C(=O)Nc1ccc(Br)cn1	none
CN(C(=O)CSc1ncnc2sccc12)C1CCCCC1	none (no result: Shiga toxin inh, Cycloheximide cs, NS1 inh)
CC(=O)Nc1ccc(S(=O)(=O)N(C)CC(=O)OCC(=O)c2ccc3c(c2)NC(=O)CO3)cc1	none (no result: Shiga toxin inh, Cycloheximide cs, NS1 inh)
COc1ccc(/C=C2\C(=O)NC(=S)N2C(=O)c2ccc(F)cc2)cc1	none
COc1ccc(CCNC(=O)CC2Nc3cc(C)c(C)cc3NC2=O)cc1OC (configuration not stated)	Pf growth 48h 13.1µM, NS1 inh inconclusive (no result: Pf growth 96h)
Cc1ccc(-c2nc(C#N)c(NCc3ccco3)o2)cc1	Pf growth 96h 11.7µM, Shiga toxin inh 88.9, Cycloheximide cs 54.4
Cc1cc(C)n(C(C)CNS(=O)(=O)c2ccccc2)n1 (configuration not stated)	none
CNc1c(NC(=O)COc2ccc(Cl)cc2)c(=O)oc2ccccc12	Pf growth 96h inconclusive, Pf growth 48h 10µM
CCCOC(=O)Cn1cnc2scc(-c3ccc(OC)cc3)c2c1=O	none
Cn1c(CCNC(=O)c2ccccc2F)nnc1SCc1nc2ccccc2c(=O)[nH]1	none (no result: Pf growth 96h)
CSc1ccc(CN(C)CC(=O)NCCc2ccccc2)cc1	none
COc1ccc2oc3ccccc3c(=O)c2c1	none
O=S(=O)(NCCOCC(F)(F)F)c1ccc2oc3ccccc3c2c1	Pf growth 48h 11.7µM
Cc1ccc2nc(N3C(=O)C(O)=C(C(=O)c4ccco4)C3c3ccc(C)o3)sc2c1 (configuration not stated)	Pf growth 96h 5.2µM, Shiga toxin inh 80, Cycloheximide cs 31
COc1ccc(-c2nnc(SCc3c(C)noc3C)n2N)cc1OC	Pf growth 96h 11.7µM, Pf growth 48h inconclusive
COc1ccc(Cc2nnc(NC(=O)c3c(-c4ccccc4)noc3C)s2)cc1OC	Pf growth 96h 10µM, Pf growth 48h inconclusive
CCOC(=O)C1=C(c2cccc(Oc3ccccc3)c2)NC(=S)NC1C (configuration not stated)	none (no result: Pf growth 96h)
CCOc1ccc(-c2cc(C(=O)N3CCCC3)c3ccccc3n2)cc1	none
CCc1nnc(NC(=O)c2c(C)nn(-c3ccccc3)c2Cl)s1	Pf growth 96h inconclusive, Cycloheximide cs 42
O=C(NCCc1ccccc1)C1CCCN(S(=O)(=O)c2cccs2)C1 (configuration not stated)	none
CCc1cc2c(=O)c(-n3cnc4ccccc43)coc2cc1O	Pf growth 96h inconclusive, Pf growth 48h inconclusive
COc1ccc(OC)c(Nc2nn3c(=O)c4ccccc4nc3s2)c1	none (no result: Shiga toxin inh, Cycloheximide cs, NS1 inh)
O=C(COc1ccccc1)Nc1cccc(-c2nc3ccccc3[nH]2)c1	Cycloheximide cs 22.1
CC(C)c1nc2c(c(=O)n(C)c(=O)n2C)n1C	none
COc1ccnc(N2CCN(c3ccccc3)CC2)c1C#N	Shiga toxin inh 40, Cycloheximide cs 29
COc1ccc2cc3cc(C(=O)NCCC(C)C)oc3nc2c1	Pf growth 48h inconclusive

From PubChem
